High-throughput results deposited in PubChem by National Center for Advancing Translational Sciences (NCATS).
HT1080 IDH1KD tx = kills HT-1080 cells with IDH1 knockdown; HT-1080 IDH1 knockdown viability, ATP luminescence, 48 h; Potency, µM (highest dose often 46.1 µM), for inactives: top-dose activity, negative = toxicity, most hits filed as cytotoxic; 2% of 360,000 active;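 further: 0% = DMSO wells and -100% = cell-free medium wells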
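Using the IDH1-knockdown HT-1080 line run in the same batch and compound series as the NT line, viability after 48 h at 37 °C was determined by CellTiter-Glo luminescence and expressed as % activity.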
KB-3-1 tox = KB-3-1 parental cell cytotoxicity; KB-3-1 viability, CellTiter-Glo ATP luminescence, 72 h; Potency, µM (series often up to 46.1 µM), usual class: cytotoxic; 1.4% of 400,000 active; AID 1347075; further: on the % scale 0 is the no-effect control and ±100 the full control effect; nearly all actives have a fitted effect of over 60% in size
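KB-3-1 parental drug-naive adenocarcinoma cells in DMEM/10% FBS, incubated 72 h at 37 C with pin-transferred compounds across a concentration series. Viability by CellTiter-Glo luminescence; concentration-response curves fitted after normalization.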
MCF10A rereplic = inducers of DNA re-replication in MCF 10A breast cells; 2.9% of 350,000 active; MCF 10A DNA re-replication, Hoechst nuclear intensity, 48 h; Potency, µM (titrated, usually from 46.1 µM), for the others: at the top dose activity, positive = re-replication, hits mostly activators; further: % of control where 0% means no effect; nearly all actives have a fitted effect of over 50% in size
HT1080NT lethal = kills 2HG-producing HT-1080-NT fibrosarcoma cells | Potency, µM (titrated, usually from 46.1 µM), inactives show top-dose activity, negative = less viability, actives largely listed as cytotoxic | HT-1080-NT fibrosarcoma viability, CellTiter-Glo ATP luminescence, 48 h | 1.6% of 360,000 active | AID 686970;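 further: NT is the 2HG producing partner of a matched IDH1 knockdown line; 0% = DMSO-treated cells and -100% = media-only wells without cells; nearly all actives have a fitted effect of over 55% in size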
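HT-1080-NT; 750 cells/well; 5% FBS RPMI; 48 h compound, 37 degrees C; CellTiter-Glo luminescence; curve fitting and curve-class assignment.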
KB-V1 cytotox = KB-V1 MDR subline cytotoxicity | AID 1347076 | 3.4% of 400,000 active | KB-V1 MDR cells viability, CellTiter-Glo, 72 h | Potency, µM (doses to about 46.1 µM), most hits filed as cytotoxic; further: on the % scale 0 is the no-effect control and ±100 the full control effect; nearly all actives have a fitted effect of over 60% in size
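Potencies derive from concentration-effect curves fitted to normalized luminescence (CellTiter-Glo) of KB-V1 cells treated for 72 h at 37 degrees C in phenol-red-free DMEM containing 10% FBS.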
SW480 rerep = inducers of DNA re-replication in SW480 colon cancer cells; SW480 DNA re-replication, Hoechst DNA content imaging, 48 h; Potency, µM (top dose mostly 46.1 µM), for the others: top-dose re-replication activation, actives largely listed as activators; 1.8% of 340,000 active; AID 624297; further: % of control where 0% means no effect; nearly all actives have a fitted effect of over 55% in size
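Treated cells incubate 48 hr (37 C, 5% CO2), are stained 40 min with Hoechst, and nuclear fluorescence is enumerated; a rise in nuclei with high DNA signal marks re-replication.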
An asterisk follows results filed as active; i = inactive; u = inconclusive; x = not tested or not shown. Compounds with a hit are over-represented: about 8% of the library has one in this group of screens. The call rests on the fitted dose curve; in most records, active means well fitted curve in the direction sought with a large enough effect; inconclusive means small, poorly fitted or top-dose-only effect, or another doubt; inactive means no such curve, though single readings can be large; an effect the other way counts as inactive or inconclusive. Potency means the concentration at half of the fitted maximal effect.

SMILES	HT1080 IDH1KD tx	KB-3-1 tox	MCF10A rereplic	HT1080NT lethal	KB-V1 cytotox	SW480 rerep
COc1ccc(-[n+]2c(-c3ccccc3)cc(-c3ccccc3)cc2-c2ccccc2)cc1	7.31µM*	7.31µM*	u	8.2µM*	i	u
C[CH2][Hg][S]c1ccccc1C(=O)O	3.26µM*	5.17µM*	0.92µM*	2.31µM*	20.6µM*	5.96µM*
Cc1cccc(OCCn2cccc2/C=C2/C(=O)NC(=O)N(Cc3ccco3)C2=O)c1	4.2%	i	u	0.0%	i	-2.3%
CN(C)CCn1cnc2ccccc21	9.3%	i	9.8%	3.0%	i	1.9%
Cc1cccc(NP(=O)(Oc2ccccc2F)Oc2ccccc2F)c1	u	u	u	-23.9%	18.4µM*	u
N#CC1=C(N)Oc2c(c(=O)sc3ccccc23)C1c1cccnc1 (configuration not stated)	4.61µM*	u	8.2µM*	3.26µM*	i	14.6µM*
c1ccc2c(c1)[IH]c1ccccc1-2	0.461µM*	u	-13.2%	0.461µM*	u	u
COP(=O)(OC)c1nc(-c2cccc3ccccc23)oc1N1CCCCC1	4.4%	i	20.6µM*	5.0%	i	u
CCCCCn1c(=O)c(C(=O)Nc2ccccc2Cl)c(O)c2ccccc21	3.0%	i	-5.3%	0.9%	i	-0.8%
O=C([O-])c1ccc(-[n+]2c(-c3ccccc3)cc(-c3ccccc3)cc2-c2ccccc2)cc1	3.5%	i	19.9%	u	i	-9.0%
CCCCCn1c(=O)c(C(=O)NCCc2ccccc2)c(O)c2ccccc21	2.5%	u	23.1µM*	4.9%	u	2.9%
Cc1cccc(NC(=S)N/N=C/c2ccc([N+](=O)[O-])s2)c1	u	u	u	17.8µM*	i	u
O=C(NN=Cc1ccc(N(CCCl)CCCl)cc1)C(=O)c1c[nH]c2ccccc12	u	u	16.4µM*	-18.3%	i	u
CC(=O)NCC(N)C(=O)c1ccc(C)cc1 (configuration not stated)	-2.3%	x	x	-2.5%	x	x
NC(Cc1ccc(Cl)cc1)c1csc(Nc2ccccn2)n1 (configuration not stated)	u	i	x	23.1µM*	i	x
COc1ccc(-c2nn(-c3ccccc3)cc2C(=O)N2c3ccc(C)cc3C3CN(C)CCC32)cc1 (configuration not stated)	23.1µM*	i	u	x	i	2.4%
O=C(O)c1ccccc1O	8.9%	i	0.8%	23.9%	i	u
C[N+]1([O-])[C@@H]2CC(OC(=O)[C@@H](CO)c3ccccc3)C[C@@H]1[C@H]1O[C@H]12 (some centres not stated)	x	x	10.4%	x	x	2.5%
CC(C)c1ccc(NC(=O)CN2C(=O)CN=C(c3ccccc3)c3ccccc32)cc1	x	i	x	x	i	x
CCCCCCC(=O)c1c(O)n(-c2ccc(OC)cc2)c(=O)[nH]c1=O (tested in a mixture with another compound)	-6.9%	i	3.6%	-18.1%	8.2µM*	5.9%
CCOC(=O)Cn1cc([N+](=O)[O-])nc1[N+](=O)[O-]	-2.1%	i	13.8%	-1.9%	i	23.1µM*
O=C(c1cccc2ccccc12)C1CCCN(Cc2ccon2)C1 (configuration not stated)	-9.5%	i	5.7%	-9.5%	i	u
Fc1ccc(C[n+]2c(-c3ccccc3)cc(-c3ccccc3)cc2-c2ccccc2)cc1	18.4µM*	16.4µM*	-30.8%	16.4µM*	i	3.5%
CCCCn1c(/N=C/c2c[nH]c3ccccc23)nc2ccccc21	u	i	11.6µM*	u	i	18.4µM*
Cc1nn(C(C)(C)C)c(C)c1/C=N/OC(=O)Nc1ccc(Cl)cc1	-3.5%	i	u	-19.0%	i	6.4%
SMILES	HT1080 IDH1KD tx	KB-3-1 tox	MCF10A rereplic	HT1080NT lethal	KB-V1 cytotox	SW480 rerep
Cc1cc(Cl)ccc1C(=O)C1CCCN(Cc2ccon2)C1 (configuration not stated)	1.3%	i	0.5%	0.0%	16.4µM*	-12.2%
Nc1c(C(=O)NCc2ccco2)c2nc3ccccc3nc2n1Cc1ccc(F)cc1	u	i	3.66µM*	16.4µM*	i	u
COc1ccccc1C1SCC(=O)Nc2c1c(C)nn2-c1cccc(C)c1 (configuration not stated)	x	i	x	x	i	x
CCOc1ccc(-c2cc(C)[n+](CCO)c(-c3ccc(OCC)cc3)c2)cc1	u	i	10.0%	u	i	u
Cc1ccc(/C=C2\C(=O)NC(=S)N(c3ccc(F)cc3)C2=O)s1	u	i	u	u	u	10.3%
Cc1cc(-n2c(/C=C/c3ccc(Br)s3)nc3ccccc3c2=O)ccc1Br	x	i	x	x	u	x
COc1ccc(CN2CCN(C(=O)Cc3ccccc3)CC2)c(OC)c1	13.3%	i	u	8.4%	i	-5.5%
O=C(C1CC1)N1CCC(c2nc(-c3ccc(S(=O)(=O)N4CCCC4)cc3)no2)CC1	u	i	0.2%	-18.7%	u	-4.2%
NS(=O)(=O)c1cc(C2(O)NC(=O)c3ccccc32)ccc1Cl (configuration not stated)	0.5%	i	-42.4%	-2.8%	i	-47.2%
CCC(c1nnnn1Cc1ccccc1)N1CCC(n2c(=O)[nH]c3ccccc32)CC1 (configuration not stated)	u	i	x	25.9µM*	u	x
COC(=O)C1=C(c2cc3ccccc3o2)C[C@@H]2CC[C@H]1N2C(=O)N1CCCCC1	10.3µM*	5.8µM*	u	u	u	11.6µM*
